Of roughly 7,900 targets only a part is listed; those with a hit were picked by preference. About 0.6% of all pairs of compound and target were hits.
What was measured:
Test in all cases: log2 fold change, soluble protein after heating vs DMSO (PISA); higher = thermal stabilisation; K562 cells, 10 uM, 30 min; active = over 0.2 and 3.5 SD of the protein, either way, in both replicates (recomputed)
[1] = compound: CS(=O)(=O)c1ccc(-c2cnc(N)c(C(=O)Nc3ccccc3)n2)cc1
Procedure, shortened: (§1)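 K562 cells at 2×10^6 cells/mL were exposed to 10 μM compound for 30 min, then aliquots were heated for 3 min across 48°C-58°C, pooled, and extracted in PBS containing 0.5% NP-40 at 4°C. The supernatant after 21,000xg for 90 min was taken as soluble protein and measured by TMTpro 16plex LC-MS/MS with channel sums equalised. Thermal stability is reported relative to control samples, with values from duplicates. Fold changes are given on a log2 scale.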

crizotinib = compound: C[C@@H](Oc1cc(-c2cnn(C3CCNCC3)c2)cnc1N)c1c(Cl)ccc(F)c1Cl [crizotinib]
Procedure, shortened: as §1

[2] = compound: C[C@@H]1COCCN1C2=NC(=NC(=C2)C3(CC3)S(=O)(=O)C)C4=C5C=CNC5=CC=C4
Procedure, shortened: as §1

[3] = compound: C[C@H](C1=CC=C(C=C1)C(=O)NC2=C3C=CNC3=NC=C2)N
Procedure, shortened: as §1

duvelisib = compound: C[C@H](Nc1ncnc2nc[nH]c12)c1cc2cccc(Cl)c2c(=O)n1-c1ccccc1 [duvelisib]
Procedure, shortened: as §1

gandotinib = compound: Cc1cc(Nc2cc(CN3CCOCC3)c3nc(C)c(Cc4ccc(Cl)cc4F)n3n2)n[nH]1 [gandotinib]
Procedure, shortened: as §1

tozasertib = compound: Cc1cc(Nc2cc(N3CCN(C)CC3)nc(Sc3ccc(NC(=O)C4CC4)cc3)n2)n[nH]1 [tozasertib]
Procedure, shortened: as §1

[4] = compound: Cc1cc(SCc2sc(-c3ccc(C(F)(F)F)cc3)nc2C)ccc1OCC(=O)O
Procedure, shortened: as §1

doramapimod = compound: Cc1ccc(-n2nc(C(C)(C)C)cc2NC(=O)Nc2ccc(OCCN3CCOCC3)c3ccccc23)cc1 [doramapimod]
Procedure, shortened: as §1

ispinesib = compound: Cc1ccc(C(=O)N(CCCN)[C@@H](c2nc3cc(Cl)ccc3c(=O)n2Cc2ccccc2)C(C)C)cc1 [ispinesib]
Procedure, shortened: as §1

bafetinib = compound: Cc1ccc(NC(=O)c2ccc(CN3CC[C@H](N(C)C)C3)c(C(F)(F)F)c2)cc1Nc1nccc(-c2cncnc2)n1 [bafetinib]
Procedure, shortened: as §1

[5] = compound: Cc1cccc(CC(=O)N2CCc3c2ccc(-c2cn(C)c4ncnc(N)c24)c3F)n1
Procedure, shortened: as §1

nilotinib = compound: Cc1cn(-c2cc(NC(=O)c3ccc(C)c(Nc4nccc(-c5cccnc5)n4)c3)cc(C(F)(F)F)c2)cn1 [nilotinib]
Procedure, shortened: as §1

[6] = compound: Cc1nc(Nc2n[nH]c3c2CN(C(=O)N[C@H](CN(C)C)c2ccccc2)C3(C)C)c2sccc2n1
Procedure, shortened: as §1

dasatinib = compound: Cc1nc(Nc2ncc(C(=O)Nc3c(C)cccc3Cl)s2)cc(N2CCN(CCO)CC2)n1 [dasatinib]
Procedure, shortened: as §1

[7] = compound: Cc1ncc(-c2ccnc(Nc3ccc(S(C)(=O)=O)cc3)n2)n1C(C)C
Procedure, shortened: as §1

[8] = compound: Cn1cc(-c2ccc3c(c2)CCN3C(=O)Cc2cccc(C(F)(F)F)c2)c2c(N)ncnc21
Procedure, shortened: as §1

[9] = compound: Cn1cc(-c2ccc3nnc(C(F)(F)c4ccc5ncccc5c4)n3n2)cn1
Procedure, shortened: as §1

tipifarnib = compound: Cn1cncc1[C@@](N)(c1ccc(Cl)cc1)c1ccc2c(c1)c(-c1cccc(Cl)c1)cc(=O)n2C [tipifarnib]
Procedure, shortened: as §1

mubritinib = compound: FC(F)(F)c1ccc(/C=C/c2nc(COc3ccc(CCCCn4ccnn4)cc3)co2)cc1 [mubritinib]
Procedure, shortened: as §1

Measured: log2 fold change

HOMER1 (UniProt Q86YM7)
Sequence of UniProt Q86YM7 (Q86YM7 whole entry, looked up): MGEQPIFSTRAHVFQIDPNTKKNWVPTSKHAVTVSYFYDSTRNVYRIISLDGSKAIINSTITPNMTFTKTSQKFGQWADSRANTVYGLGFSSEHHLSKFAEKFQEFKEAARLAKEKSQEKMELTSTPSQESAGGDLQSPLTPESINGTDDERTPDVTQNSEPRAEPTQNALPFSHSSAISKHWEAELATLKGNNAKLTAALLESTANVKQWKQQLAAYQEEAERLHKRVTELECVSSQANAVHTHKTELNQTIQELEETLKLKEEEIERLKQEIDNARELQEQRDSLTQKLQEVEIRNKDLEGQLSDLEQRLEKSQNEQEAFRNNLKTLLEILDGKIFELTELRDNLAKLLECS
inactive: [1] -0.011 | crizotinib -0.015 | [2] 0.071 | [3] -0.014 | duvelisib 0.024 | gandotinib -0.068 | tozasertib 0.046 | [4] -0.002 | doramapimod 0.027 | ispinesib 0.083 | bafetinib -0.016 | [5] -0.002 | nilotinib -0.02 | [6] 0.046 | dasatinib -0.054 | [7] -0.008 | [8] 0.003 | [9] 0.117 | tipifarnib -0.031 | mubritinib 0.089

FARS2 (UniProt O95363)
Sequence of UniProt O95363 (O95363 whole entry, looked up): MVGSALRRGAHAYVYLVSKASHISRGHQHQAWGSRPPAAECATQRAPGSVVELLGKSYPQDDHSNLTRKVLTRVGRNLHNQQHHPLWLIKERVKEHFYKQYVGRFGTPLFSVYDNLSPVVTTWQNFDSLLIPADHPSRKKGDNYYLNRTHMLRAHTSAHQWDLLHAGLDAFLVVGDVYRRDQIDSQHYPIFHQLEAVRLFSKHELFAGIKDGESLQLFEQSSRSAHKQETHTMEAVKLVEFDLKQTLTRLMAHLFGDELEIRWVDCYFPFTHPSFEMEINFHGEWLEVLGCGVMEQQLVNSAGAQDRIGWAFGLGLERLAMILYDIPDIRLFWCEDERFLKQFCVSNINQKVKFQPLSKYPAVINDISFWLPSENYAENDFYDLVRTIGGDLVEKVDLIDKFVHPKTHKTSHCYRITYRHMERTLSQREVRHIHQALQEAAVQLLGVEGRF
inactive: [1] 0.004 | crizotinib -0.043 | [2] 0.088 | [3] 0.041 | duvelisib 0.073 | gandotinib -0.021 | tozasertib 0.045 | [4] 0.06 | doramapimod -0.023 | ispinesib -0.157 | bafetinib -0.058 | [5] 0.064 | nilotinib -0.126 | [6] 0.079 | dasatinib -0.058 | [7] -0.097 | [8] 0.039 | [9] 0.039 | tipifarnib 0.018 | mubritinib -0.168

IDH3A (UniProt P50213)
Sequence of UniProt P50213 (P50213 whole entry, looked up): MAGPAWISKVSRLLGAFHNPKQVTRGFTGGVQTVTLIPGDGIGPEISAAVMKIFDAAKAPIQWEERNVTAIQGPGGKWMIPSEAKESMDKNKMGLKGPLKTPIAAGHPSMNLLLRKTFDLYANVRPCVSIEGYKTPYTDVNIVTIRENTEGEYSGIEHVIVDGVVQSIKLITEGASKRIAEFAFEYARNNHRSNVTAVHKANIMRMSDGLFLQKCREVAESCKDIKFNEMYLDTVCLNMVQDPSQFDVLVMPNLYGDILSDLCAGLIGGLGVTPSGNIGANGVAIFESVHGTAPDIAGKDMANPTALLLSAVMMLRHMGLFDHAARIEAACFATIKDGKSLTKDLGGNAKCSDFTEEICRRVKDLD
inactive: [1] 0.023 | crizotinib 0.006 | [2] 0.07 | [3] -0.046 | duvelisib 0.063 | gandotinib -0.037 | tozasertib -0.029 | [4] 0.022 | doramapimod -0.024 | ispinesib 0.013 | bafetinib -0.016 | [5] 0.021 | nilotinib -0.027 | [6] -0.006 | dasatinib -0.005 | [7] -0.024 | [8] 0.045 | [9] 0.021 | tipifarnib -0.001 | mubritinib 0.06

GBF1 (UniProt Q92538)
Sequence of UniProt Q92538 (Q92538 whole entry, looked up): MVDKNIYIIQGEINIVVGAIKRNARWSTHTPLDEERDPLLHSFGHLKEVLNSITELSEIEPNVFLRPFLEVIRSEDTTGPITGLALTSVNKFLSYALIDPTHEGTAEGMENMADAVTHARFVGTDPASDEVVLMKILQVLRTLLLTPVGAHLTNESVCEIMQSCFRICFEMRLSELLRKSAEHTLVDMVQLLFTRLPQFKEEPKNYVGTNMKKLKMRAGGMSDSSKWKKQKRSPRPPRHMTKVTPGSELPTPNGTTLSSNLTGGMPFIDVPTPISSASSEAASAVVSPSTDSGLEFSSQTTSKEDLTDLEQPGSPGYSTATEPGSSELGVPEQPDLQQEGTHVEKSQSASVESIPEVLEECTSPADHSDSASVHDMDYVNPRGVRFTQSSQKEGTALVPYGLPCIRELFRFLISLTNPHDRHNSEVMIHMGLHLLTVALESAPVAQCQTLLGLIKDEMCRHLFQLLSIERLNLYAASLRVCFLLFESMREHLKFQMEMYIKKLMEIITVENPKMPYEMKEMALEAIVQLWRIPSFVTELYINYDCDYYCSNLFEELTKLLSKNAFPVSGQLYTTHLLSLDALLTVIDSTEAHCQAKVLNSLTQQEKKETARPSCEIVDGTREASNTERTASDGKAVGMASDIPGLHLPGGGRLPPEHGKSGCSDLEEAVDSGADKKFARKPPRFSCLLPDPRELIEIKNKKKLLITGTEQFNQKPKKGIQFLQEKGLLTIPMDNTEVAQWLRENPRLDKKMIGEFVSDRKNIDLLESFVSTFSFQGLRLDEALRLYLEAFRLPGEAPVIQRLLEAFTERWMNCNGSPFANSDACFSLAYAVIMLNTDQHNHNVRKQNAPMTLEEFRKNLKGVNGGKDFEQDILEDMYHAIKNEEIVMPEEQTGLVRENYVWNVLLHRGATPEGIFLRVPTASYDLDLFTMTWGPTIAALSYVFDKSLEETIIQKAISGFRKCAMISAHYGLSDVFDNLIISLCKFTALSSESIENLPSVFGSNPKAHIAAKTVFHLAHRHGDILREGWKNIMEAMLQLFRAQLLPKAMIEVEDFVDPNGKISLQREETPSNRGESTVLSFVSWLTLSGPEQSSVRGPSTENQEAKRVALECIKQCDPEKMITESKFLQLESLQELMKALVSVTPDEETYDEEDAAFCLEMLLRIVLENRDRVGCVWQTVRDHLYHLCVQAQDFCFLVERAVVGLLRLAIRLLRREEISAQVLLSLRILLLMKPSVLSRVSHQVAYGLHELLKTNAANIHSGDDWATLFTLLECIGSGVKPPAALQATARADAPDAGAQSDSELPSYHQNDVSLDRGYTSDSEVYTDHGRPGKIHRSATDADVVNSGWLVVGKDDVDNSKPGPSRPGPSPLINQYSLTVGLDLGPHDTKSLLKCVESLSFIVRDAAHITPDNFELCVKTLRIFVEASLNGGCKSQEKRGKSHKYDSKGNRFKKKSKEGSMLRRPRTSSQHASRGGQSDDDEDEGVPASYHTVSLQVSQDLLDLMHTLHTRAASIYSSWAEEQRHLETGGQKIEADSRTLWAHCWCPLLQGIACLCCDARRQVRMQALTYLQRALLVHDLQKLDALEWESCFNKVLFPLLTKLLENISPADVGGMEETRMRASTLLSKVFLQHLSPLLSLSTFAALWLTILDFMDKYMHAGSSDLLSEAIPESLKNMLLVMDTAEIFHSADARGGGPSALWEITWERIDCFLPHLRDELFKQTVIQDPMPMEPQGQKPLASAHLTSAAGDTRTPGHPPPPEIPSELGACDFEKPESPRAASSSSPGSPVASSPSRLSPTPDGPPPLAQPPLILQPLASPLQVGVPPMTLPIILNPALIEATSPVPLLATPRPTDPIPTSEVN
inactive: [1] -0.032 | crizotinib -0.131 | [2] 0.023 | [3] 0.08 | duvelisib -0.028 | gandotinib -0.197 | tozasertib 0.039 | [4] 0.041 | doramapimod 0.059 | ispinesib 0.012 | bafetinib 0.014 | [5] 0.081 | nilotinib -0.117 | [6] -0.109 | dasatinib -0.113 | [7] -0.001 | [8] -0.079 | [9] -0.049 | tipifarnib -0.15 | mubritinib 0.093

HPCAL1 (UniProt P37235)
inactive: [1] 0.015 | crizotinib 0.011 | [2] 0.08 | [3] -0.047 | duvelisib 0.032 | gandotinib -0.033 | tozasertib 0.024 | [4] -0.014 | doramapimod -0.027 | ispinesib -0.054 | bafetinib -0.09 | [5] 0.027 | nilotinib -0.076 | [6] 0.033 | dasatinib -0.031 | [7] -0.028 | [8] -0.011 | [9] 0.053 | tipifarnib -0.032 | mubritinib 0.016

GABARAPL1 isoform 2 (UniProt Q9H0R8)
Sequence of UniProt Q9H0R8 (Q9H0R8 whole entry, looked up): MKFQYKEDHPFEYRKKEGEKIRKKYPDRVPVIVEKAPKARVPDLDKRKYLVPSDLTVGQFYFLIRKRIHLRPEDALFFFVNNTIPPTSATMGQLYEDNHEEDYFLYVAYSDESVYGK
inactive: [1] 0.105 | [2] 0.048 | [3] -0.045 | duvelisib 0.057 | gandotinib 0.078 | tozasertib -0.008 | [4] 0.026 | doramapimod -0.034 | bafetinib -0.171 | [5] 0.006 | nilotinib -0.05 | [6] -0.028 | dasatinib -0.031 | [7] 0.017 | [8] -0.016 | [9] 0.003 | tipifarnib -0.075 | mubritinib 0.044
active: crizotinib -0.344 | ispinesib -0.315

HDAC6 (UniProt Q9UBN7)
inactive: [1] -0.019 | crizotinib -0.057 | [2] -0.007 | [3] 0.066 | duvelisib 0.045 | gandotinib 0.079 | tozasertib -0.091 | [4] 0.062 | doramapimod 0.015 | ispinesib -0.027 | bafetinib -0.18 | [5] -0.086 | nilotinib 0.126 | [6] -0.026 | dasatinib -0.107 | [7] -0.084 | [8] 0.055 | [9] -0.005 | tipifarnib -0.009 | mubritinib 0.086

HSPA8 (UniProt P11142)
Sequence of UniProt P11142 (P11142 whole entry, looked up): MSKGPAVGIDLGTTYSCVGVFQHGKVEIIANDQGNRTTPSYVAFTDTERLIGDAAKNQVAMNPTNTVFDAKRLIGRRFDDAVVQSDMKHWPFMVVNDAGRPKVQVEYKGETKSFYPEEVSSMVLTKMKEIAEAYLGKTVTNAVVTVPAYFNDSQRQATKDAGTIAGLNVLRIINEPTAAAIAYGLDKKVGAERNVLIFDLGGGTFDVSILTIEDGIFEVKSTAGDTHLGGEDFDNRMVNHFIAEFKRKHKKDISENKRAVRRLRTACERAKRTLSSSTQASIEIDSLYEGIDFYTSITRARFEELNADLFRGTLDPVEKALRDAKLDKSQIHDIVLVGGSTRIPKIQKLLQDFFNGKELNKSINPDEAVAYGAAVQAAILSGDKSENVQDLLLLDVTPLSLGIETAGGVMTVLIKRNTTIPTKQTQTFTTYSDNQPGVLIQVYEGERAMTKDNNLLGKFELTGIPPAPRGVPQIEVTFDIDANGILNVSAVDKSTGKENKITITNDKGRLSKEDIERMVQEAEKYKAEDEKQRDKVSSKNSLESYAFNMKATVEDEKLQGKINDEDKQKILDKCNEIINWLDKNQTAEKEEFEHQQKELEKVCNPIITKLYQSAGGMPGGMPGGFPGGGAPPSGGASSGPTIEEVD
inactive: [1] 0.003 | crizotinib 0.039 | [2] -0.048 | [3] -0.009 | duvelisib -0.026 | gandotinib 0.014 | tozasertib 0.01 | [4] -0.003 | doramapimod -0.008 | ispinesib 0.028 | bafetinib 0.008 | [5] -0.008 | nilotinib 0.081 | [6] -0.001 | dasatinib 0.03 | [7] -0.003 | [8] -0.029 | [9] -0.003 | tipifarnib 0.037 | mubritinib -0.002

GTF2E1 (UniProt P29083)
Sequence of UniProt P29083 (P29083 whole entry, looked up): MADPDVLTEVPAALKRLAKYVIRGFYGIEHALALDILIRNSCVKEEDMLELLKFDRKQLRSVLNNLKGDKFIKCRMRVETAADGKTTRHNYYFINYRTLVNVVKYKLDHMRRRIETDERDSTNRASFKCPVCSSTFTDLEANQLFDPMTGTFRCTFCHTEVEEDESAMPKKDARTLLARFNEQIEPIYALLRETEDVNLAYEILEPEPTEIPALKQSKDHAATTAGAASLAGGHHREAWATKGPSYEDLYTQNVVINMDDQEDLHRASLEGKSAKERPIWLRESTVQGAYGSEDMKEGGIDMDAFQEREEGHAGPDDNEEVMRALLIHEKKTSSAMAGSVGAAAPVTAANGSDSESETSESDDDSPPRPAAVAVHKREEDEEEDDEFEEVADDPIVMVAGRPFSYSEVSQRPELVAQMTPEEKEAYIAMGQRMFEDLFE
inactive: [1] 0.008 | crizotinib 0.02 | [2] 0.118 | [3] -0.088 | duvelisib 0.035 | gandotinib -0.011 | tozasertib 0.046 | [4] 0.059 | doramapimod -0.03 | ispinesib -0.028 | bafetinib 0.014 | [5] 0.037 | nilotinib -0.112 | [6] -0.168 | dasatinib -0.173 | [7] -0.032 | [8] 0.02 | [9] 0.093 | tipifarnib -0.13 | mubritinib 0.05

GTF2A2 (UniProt P52657)
Sequence of UniProt P52657 (P52657 whole entry, looked up): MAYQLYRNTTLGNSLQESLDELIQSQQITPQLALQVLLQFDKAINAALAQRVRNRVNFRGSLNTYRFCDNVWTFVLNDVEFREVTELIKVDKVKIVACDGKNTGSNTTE
inactive: [1] 0.022 | crizotinib 0.11 | [2] 0.102 | [3] 0.015 | duvelisib 0.067 | gandotinib -0.005 | tozasertib 0.031 | [4] -0.076 | doramapimod -0.034 | ispinesib 0.023 | bafetinib -0.032 | [5] -0.036 | nilotinib -0.025 | [6] 0.022 | dasatinib 0.047 | [7] -0.021 | [8] 0.056 | [9] 0.104 | tipifarnib -0.028 | mubritinib 0.008

HMGN2 (UniProt P05204)
inactive: [1] -0.093 | crizotinib 0.051 | [2] -0.201 | [3] -0.019 | duvelisib -0.062 | gandotinib -0.212 | tozasertib -0.031 | [4] -0.058 | doramapimod -0.1 | ispinesib -0.048 | bafetinib -0.013 | [5] -0.189 | nilotinib -0.025 | [6] 0.022 | dasatinib 0.053 | [7] 0 | [8] -0.025 | [9] 0.04 | tipifarnib 0.079 | mubritinib 0.021

GOPC (UniProt Q9HD26)
inactive: [1] 0.218 | crizotinib 0.293 | [2] -0.043 | [3] 0.294 | duvelisib -0.003 | gandotinib 0.101 | tozasertib 0.144 | [4] 0.091 | doramapimod 0.061 | ispinesib 0.038 | bafetinib 0.233 | [5] -0.131 | nilotinib 0.009 | [6] 0.05 | dasatinib -0.081 | [7] 0.021 | [8] -0.005 | [9] -0.02 | tipifarnib 0.127 | mubritinib -0.226

GCSH (UniProt P23434)
Sequence of UniProt P23434 (P23434 whole entry, looked up): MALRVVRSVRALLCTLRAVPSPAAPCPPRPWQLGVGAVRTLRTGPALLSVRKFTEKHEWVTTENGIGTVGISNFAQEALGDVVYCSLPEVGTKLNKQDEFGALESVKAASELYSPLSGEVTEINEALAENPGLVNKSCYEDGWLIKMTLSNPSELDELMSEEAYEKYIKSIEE
inactive: [1] -0.009 | crizotinib 0.073 | [2] 0.005 | [3] -0.022 | duvelisib -0.014 | gandotinib 0.043 | tozasertib 0.07 | [4] 0.026 | doramapimod 0.032 | ispinesib -0.057 | bafetinib -0.13 | [5] 0.095 | nilotinib -0.022 | [6] 0.01 | dasatinib 0.015 | [7] -0.026 | [8] 0.016 | [9] 0.016 | tipifarnib -0.017 | mubritinib -0.05

GOLGB1 isoform 2 (UniProt Q14789)
active: [2] -0.314
inactive: [1] -0.135 | crizotinib -0.012 | [3] 0.19 | duvelisib 0.004 | gandotinib -0.031 | tozasertib 0.211 | [4] -0.025 | doramapimod 0.056 | ispinesib 0.012 | bafetinib -0.022 | [5] -0.03 | nilotinib -0.054 | [6] 0.018 | dasatinib 0.08 | [7] -0.078 | [8] -0.077 | [9] 0 | tipifarnib 0.014 | mubritinib 0.017

GNG5 (UniProt P63218)
Sequence of UniProt P63218 (P63218 whole entry, looked up): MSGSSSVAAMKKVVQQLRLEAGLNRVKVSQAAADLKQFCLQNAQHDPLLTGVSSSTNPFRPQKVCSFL
inactive: [1] 0.014 | crizotinib 0.094 | [2] 0.207 | [3] -0.13 | duvelisib 0.134 | gandotinib 0.055 | tozasertib 0.063 | [4] -0.071 | doramapimod 0.008 | ispinesib 0.216 | bafetinib 0.013 | [5] -0.048 | nilotinib 0.12 | [6] 0.023 | dasatinib 0.06 | [7] -0.051 | [8] 0.027 | [9] 0.169 | tipifarnib 0.027 | mubritinib 0.039
